From PubChem BioAssay AID686978 (National Center for Advancing Translational Sciences (NCATS), 2013)
The whole screen tested about 420,000 compounds, of which about 64,000 (15%) were called active. Roughly 27% stayed inconclusive and do not appear here. These entries were drawn from the full list. A number with no mark means an inactive call. Calls come from the whole dose curve; as a rule, active = well fitted inhibition curve with a large enough effect; inconclusive = small, poorly fitted or top-dose-only effect; inactive = flat fitted curve, though single readings scatter. Peptide text beside a SMILES is read from it.

Experiment: qHTS for Inhibitors of human tyrosyl-DNA phosphodiesterase 1 (TDP1): qHTS in cells in absence of CPT; note: nearly all actives have a fitted effect of over 55% in size
Details: DT40 Tdp1-/- hTDP1 cells, no CPT, ATP luminescence, 48 h; activity change, negative = growth inhibition: at 46.2 µM (top of the series)
How it was run: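 Readout: luminescence from CellTiter-Glo after 30 min in the dark at RT. Cells: DT40 Tdp1-/- with stable hTDP1, 400/well. Exposure: compounds alone, ≥48 hr, 37 °C.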
% is set by controls: 0 for no effect and ±100 for the full control effect; potency is the fitted concentration of half-maximal effect.

| Structure (SMILES) | activity change, negative = growth inhibition | Potency |
| --- | --- | --- |
| NC(=O)c1c(NC(=O)c2ccccc2)sc2c1CCCC2 | -1.15% |  |
| O=C(O)Cn1c(Cc2ccccc2)nc2ccccc21 | 4.87% |  |
| Cc1ccc(NC(=O)Nc2sc3nc4n(c(=O)c3c2C)CCC(C)CC4)c(Cl)c1 (configuration not stated) |  | 11.6 µM (active) |
| CS(=O)(=O)N(Cc1ccccc1Cl)c1ccc(C(=O)NCc2cccnc2)cc1 |  | 14.6 µM (active) |
| CCOC(=O)[C@H](CCc1ccccc1)N[C@@H](C)C(=O)N1CC2(C[C@H]1C(=O)O)SCCS2 | -5.18% |  |
| CN(C)CC(O)COc1ccc(C(C)(C)c2ccc(OCC(O)CN(C)C)cc2)cc1 (configuration not stated) |  | 17.8 µM (active) |
| CC(=O)NCc1ccc(S(=O)(=O)NC2CCN(Cc3ccccc3)CC2)cc1 | -25.9% |  |
| O=C(CC1Oc2ccccc2NC1=O)NCc1ccc(F)cc1 (configuration not stated) | -7.43% |  |
| COc1cc(C(=O)OC(C)C(=O)NCC2CCCCC2)cc(NC(=O)c2ccco2)c1OC (configuration not stated) |  | 20.6 µM (active) |
| O=C(OC(C(=O)NC1CCCC1)c1ccc(F)cc1)c1ccno1 (configuration not stated) | -10.5% |  |
| COc1ccc(C(=O)NN(C)c2nc(-c3ccccc3)cc(C)c2S(C)(=O)=O)cc1 |  | 18.4 µM (active) |
| COc1cc(C2/C(=C(\O)c3ccc4c(c3)CC(C)O4)C(=O)C(=O)N2c2nnc(C)s2)cc(OC)c1OC (configuration not stated) | 11.4% |  |
| Fc1ccccc1CNC(=S)Nc1ccc(Cl)cc1 |  | 20.6 µM (active) |
| NC(=O)C1CCN(C(=O)c2ccc(F)c(S(=O)(=O)N3CCOCC3)c2)CC1 | 0.837% |  |
| Cc1ccc(CC2S/C(=C(/C#N)C(=O)N3CCOCC3)N(c3ccccc3)C2=O)cc1 (configuration not stated) | -17.2% |  |
| O=C(O)C1OC(C(=O)O)C2C1C(F)(F)C2(F)F (configuration not stated) | 0.936% |  |
| Cc1cccc(N2C(=O)SC(N(CC(=O)O)c3cccc(C)c3)C2=O)c1 (configuration not stated) | -11.3% |  |
| Cc1cc(OCC(=O)Nc2c(C)n(C)n(-c3ccccc3)c2=O)ccc1[N+](=O)[O-] | 1.98% |  |
| COc1ccc(C(=O)c2c(C)oc3cc([N+](=O)[O-])c(O)c([N+](=O)[O-])c23)cc1 | -19.1% |  |
| CCN(C(=O)COC(=O)c1sccc1C)c1c(N)n(Cc2ccccc2)c(=O)[nH]c1=O | -24.8% |  |
| C=CCn1c(=O)n(C)c2c(=O)n(C)c(=O)n(C)c21 | -9.27% |  |
| C=CCNc1nnc(C)c2ccccc12 | -5.04% |  |
| N#Cc1ccc(C2=CC(=O)C[C@H](c3ccc(Cl)cc3)C2)cc1 |  | 14.6 µM (active) |
| CC(=O)NC(=S)Nc1ccc(NC(=O)c2cccnc2)cc1 | 7.62% |  |
| O=C(Cc1ccc(F)cc1)NC1CCCC1 | -18.7% |  |
| Nc1cc(N)nc(SCc2ccc(Cl)cc2)n1 | 2.64% |  |

| Structure (SMILES) | activity change, negative = growth inhibition | Potency |
| --- | --- | --- |
| C=C1CCN([C@@H](Cc2ccccc2)C(=O)N2CCOCC2)S(=O)(=O)c2ccccc21 | -13.4% |  |
| CCN1C(=NCc2ccc(OC)cc2)N[C@@H](CCc2ccccc2)[C@H](C(=O)NCc2ccc(OC)cc2)[C@H]1C |  | 9.2 µM (active) |
| CCOc1ccc(Br)cc1S(=O)(=O)Nc1ccc(S(=O)(=O)Nc2cc(C)on2)cc1 | -1.12% |  |
| O=C1CCC(Cc2ccccc2)N1 (configuration not stated) | -5.58% |  |
| O=C(COC(=O)/C=C/c1cccc(Cl)c1)NCCc1ccccc1 | -3.37% |  |
| Cc1ccccc1NC(=O)c1cnn(-c2ccccc2)c1NC(=O)c1ccco1 | -7.32% |  |
| CCCCc1c(-c2ccc(Br)cc2)ncn1CCc1ccccc1OC |  | 1.3 µM (active) |
| CCN(CC(=O)Nc1cccc(S(=O)(=O)N2CCCCC2)c1)Cc1ccccc1 |  | 23.1 µM (active) |
| COc1ccc(OCC(=O)N2CCOCC2)cc1 | -5.8% |  |
| O=C(NCCCN1CCOCC1)c1ccc([N+](=O)[O-])cc1[N+](=O)[O-] | -13.5% |  |
| COc1ncc2nc(-c3ccc(Cl)cc3)c(=O)n(-c3ccccc3)c2n1 | -8.91% |  |
| CO/N=C(\N)c1ccc([N+](=O)[O-])cc1 | -16.8% |  |
| COc1ccc2c(C(=O)c3ccc(C)cc3)n(CCC(N)=O)[n+]([O-])c2c1 | -12.7% |  |
| NC(=S)N/N=C/c1ccc([N+](=O)[O-])cc1 | -25.5% |  |
| CC(=O)NC(C(=O)NCC(N)=O)C(C)C (configuration not stated) (HELM PEPTIDE1{[ac].[CC(C)C(N[*:1])C(=O)[*:2]].G.[am]}$$$$V2.0) | -3.83% |  |
| NC(=O)COc1ccc(NC(=O)c2ccccc2-c2ccccc2)cc1 | 6.23% |  |
| O=C(CCN1C(=O)C2C3C=CC(C3)C2C1=O)Oc1ccc2ccccc2c1 (configuration not stated) | -4.21% |  |
| O=C(/C=C/c1cccc(F)c1)NC1CC1 | -24.6% |  |
| COCCNS(=O)(=O)c1cc(Br)ccc1OC | 8.91% |  |
| COc1ccc(C(=O)N(C)CC(O)c2ccccc2)cc1OC1CCN(C(C)=O)CC1 (configuration not stated) | 18.6% |  |
| NC(=S)NN=Cc1ccc(OC(=O)COc2cc(Cl)c(Cl)cc2Cl)cn1 |  | 5.8 µM (active) |
| O=C(CC1NCCNC1=O)Nc1ccc(Oc2ccccc2)cc1 (configuration not stated) | 0.505% |  |
| Cc1cc(NC(=O)CN2C(=O)NC(C)(CCc3ccccc3)C2=O)no1 (configuration not stated) | -5.45% |  |
| C/C(=N\OC(=O)c1ccccc1)c1c(C)nc2cc(C)ccn12 | 1.66% |  |
| Cn1cccc1C(=O)N1CCc2ccccc2C1 | 0.109% |  |
| C=CCn1c(SCc2c(C)noc2C)nc2sc3c(c2c1=O)CCC(C)C3 (configuration not stated) |  | 16.4 µM (active) |
